Screening data (PubChem BioAssay)
SW480 rereplic = inducers of DNA re-replication in SW480 colon cancer cells; hit rate 1.8% among 340,000; SW480 DNA re-replication, Hoechst DNA content imaging, 48 h; Potency, µM (top dose mostly 46.1 µM), without a hit: top-dose re-replication activation, actives largely listed as activators; also: potency is read from the fitted curve at half-maximal effect; % of control where 0% means no effect; nearly all actives have a fitted effect of over 55% in size
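Readout is total intensity of Hoechst-stained nuclei, excited at 405 nm and collected at 500-530 nm. Compound treatment lasted 48 hr at 37 C in 5% CO2 before staining.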
KB-3-1 cytotox = kills parental KB-3-1 adenocarcinoma cells | Potency, µM (highest dose often 46.1 µM), hits mostly cytotoxic | KB-3-1 viability, CellTiter-Glo ATP luminescence, 72 h | hit rate 1.4% among 400,000; also: potency is read from the fitted curve at half-maximal effect; % is scaled to controls: 0 for no effect and ±100 for the full control effect; nearly all actives have a fitted effect of over 60% in size
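KB-3-1 cells, DMEM (no phenol red) + 10% FBS; compound by pin transfer, 72 h, 37 °C. Readout: CellTiter-Glo luminescence after 10 min. Data normalized, curve-fitted.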
hERG WT inh = KCNH2 (human, wildtype) channel inhibition; U2OS, BacMam KCNH2, thallium flux FluxOr; active compounds read low; hit rate 0.37% among 340,000; activity change, % at 1.84 µM;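 active = maximum activity change below -70%; inconclusive = maximum activity change between -70% and -50%; inactive = maximum activity change above -50%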; also: % is scaled to controls: 0 for no effect and ±100 for the full control effect
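U2OS cells were transduced with wild-type KCNH2 virus (2.03 x 10^8 / mL) for 4 h at room temperature, then cultured overnight at 37 C. Thallium flux was read with FluxOr dye. Rate constants were normalized to DMSO controls.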
KB-V1 MDR tox = KB-V1 MDR subline cytotoxicity. hit rate 3.4% among 400,000. Potency, µM (titrated, usually from 46.1 µM), hits mostly cytotoxic. KB-V1 MDR cells viability, CellTiter-Glo, 72 h. AID 1347076; also: potency is read from the fitted curve at half-maximal effect; % is scaled to controls: 0 for no effect and ±100 for the full control effect; nearly all actives have a fitted effect of over 60% in size
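qHTS viability screen in drug-selected KB-V1 MDR cells: 72 h compound treatment at 37 degrees C, ATP luminescence end point.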
KCNH2 3.1 inh = KCNH2 3.1 (human) potassium channel inhibition. U2OS KCNH2 3.1, thallium flux FluxOr; active compounds read low. activity change, % (tested at about 1.8 µM). hit rate 0.95% among 340,000. AID 720553;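 active = maximum activity change below -70%; inconclusive = maximum activity change from -70% to -50%; inactive = maximum activity change above -50%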;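 also: thallium influx rate constant from kinetic fluorescence after stimulation buffer; % is scaled to controls: 0 for no effect and ±100 for the full control effect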
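Channel expression came from 3.1 mutant virus (1.77 x 10^8 /mL) applied to suspended U2OS cells for 4 h. Flux was tracked with FluxOr dye plus Red40 quencher, and kinetic rate constants normalized to controls.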
MCF10A rereplic = induces DNA re-replication in MCF 10a normal breast cells | MCF 10A DNA re-replication, Hoechst nuclear intensity, 48 h | AID 624296 | hit rate 2.9% among 350,000 | Potency, µM (series often up to 46.1 µM), for the others: top-dose activity, positive = re-replication, usual class: activators; also: potency is read from the fitted curve at half-maximal effect; % of control where 0% means no effect; nearly all actives have a fitted effect of over 50% in size
Numbers without * were called inactive; i = inactive; ? = inconclusive; . = not tested or not shown. Shown are actives, neighbours in structure and some others; about 7.6% of the full set was active somewhere. Unless noted, calls follow the shape of the dose curve; as a rule, active = well fitted curve in the direction sought with a large enough effect; inconclusive = small, poorly fitted or top-dose-only effect, or another doubt; inactive = no such curve, though single readings can be large; an effect the other way counts as inactive or inconclusive.

SMILES	SW480 rereplic	KB-3-1 cytotox	hERG WT inh	KB-V1 MDR tox	KCNH2 3.1 inh	MCF10A rereplic
N#Cc1c(-c2ccccc2)c(-c2ccccc2)n(Cc2ccco2)c1NC(=O)c1cccs1	1%	i	-13	5.6µM*	-4	-5%
CC1(C)CCC[C@]2(C)[C@H]3Cc4cc(O)ccc4O[C@]3(C)CC[C@@H]12	10%	i	-5	i	-7	12µM*
O=C(CCCCCn1c(=O)[nH]c2ccccc2c1=O)NCCCN1CCN(c2ccccc2F)CC1	-15%	i	?	?	-70*	7%
COc1ccc(C(=O)NCc2ccc3c(c2)CCN3C(=O)c2ccccc2)cc1	.	i	.	i	.	.
Cc1ccc(N2CCN(CCc3nc4cc(NC(=O)c5ccco5)ccc4n3C)CC2)cc1	-4%	i	58	4.1µM*	-15	12%
COc1ccccc1OCCNC(=O)CSC(=S)N1CCCC1	-3%	i	4	i	23	-1%
COc1cccc(/C=N/Nc2snc(SC)c2C#N)c1O	5%	13µM*	-1	16µM*	-2	6%
CC(=O)Nc1ccc2nc(NC(=O)c3ccc([N+](=O)[O-])o3)sc2c1	3.3µM*	9.2µM*	7	16µM*	13	0.65µM*
COc1cc(/C=C2/SC(=Nc3ccc(O)cc3)NC2=O)cc(OC)c1O	21µM*	?	3	i	-7	?
Cc1nc2ccccc2n1/N=C/c1ccc([N+](=O)[O-])s1	?	?	-3	12µM*	4	18µM*
CN(Cc1nc(-c2cccs2)no1)CC1COCCO1 (stereo unspecified)	7%	i	-6	i	3	1%
Cc1cccc(C(C)C)c1NC(=O)c1ccc2c(c1)CCCN2S(C)(=O)=O	.	i	.	i	.	.
CCC1(c2ccc(C)cc2)NC(=O)N(C(C)C(=O)Nc2ccc(N3CCOCC3)cc2)C1=O (stereo unspecified)	1%	.	-1	.	-17	-7%
Cc1cc(C(=O)N[C@H](c2ccccc2)[C@@]2(C)C[C@@H]2[C@@H](C)C(=O)Nc2ccc3ccccc3c2)n(C)n1	15µM*	?	-13	?	-17	?
CCn1nnc(-c2ccccc2NC(=O)c2cc(OC)c(OC)c(OC)c2)n1	15µM*	i	8	i	-3	?
Cc1cccc(N2C(=O)CSC23C(=O)N(Cc2cccc(F)c2)c2ccccc23)c1 (stereo unspecified)	.	?	.	15µM*	.	.
O=C(NCCc1ccccc1Cl)c1ccc2c(c1)nc1n2CCCCC1	.	i	.	?	.	.
CCOc1ccc(/C=C2/C(=O)N(c3ccc(OC)cc3)C(=S)N2CC(=O)OC)cc1OCC	-30%	i	3	i	-9	23%
COc1ccc(CN(CC(=O)NC2CCCC2)C(=O)CN2C(=O)COc3ccccc32)cc1	-2%	i	5	i	-3	2%
CC(=O)c1ccc(Nc2nc(-c3cccnc3)cs2)cc1	8%	i	-81*	i	0	0%
CC(C)=CCN1CCN(Cc2cc(C(C)C)n[nH]2)CC1CCO (stereo unspecified)	-11%	i	7	i	-4	9%
Cc1ccc(NC(=S)N/N=C/c2c(C)[nH]c3ccccc23)cc1	?	i	2	i	11	18µM*
CCOC(=O)C[C@H]1c2cc(F)ccc2S(=O)(=O)N1Cc1cc(OC)c(OC)c(OC)c1	.	i	.	?	.	.
O=C(NCc1ccc2c(c1)OCO2)C1CCN(c2ccc(S(=O)(=O)N3CCCC3)cc2)CC1	6%	?	0	2.6µM*	-2	2%
Cc1ccc2c(c1)N(CCCC(=O)NCCCN1CCCCC1)C(=O)CO2	-4%	i	10	i	-1	1%
O=C(Nc1nc2ccc(F)cc2s1)C1=COCCO1	-5%	?	-5	12µM*	-2	0%
CCN(CC)C(=O)c1cccc(-c2csc(C(C)(O)c3cccc(OC)c3)n2)c1 (stereo unspecified)	.	i	.	i	.	.
